Only some compounds are listed: those with a hit (about 12% of all), similar ones and a draw of the others.
USP7 inh: inhibitors of human USP7 deubiquitinase | purified USP7, Ub-rhodamine cleavage fluorescence | inhibition, % at 20 µM | hit rate 0.3% among 47,000 | AID 1645854
USP30 inh: blocks human USP30 ubiquitin-rhodamine cleavage. inhibition, % at 25 µM. Q70CQ3. purified USP30, Ub-rhodamine cleavage fluorescence. hit rate 5.3% among 47,000
UCHL1 inh: inhibitors of human UCHL1 deubiquitinase. P09936. purified UCHL1, Ub-rhodamine cleavage fluorescence. inhibition, % at 20 µM. AID 1645859. hit rate 0.2% among 47,000
Target sequence (P09936 whole entry, looked up): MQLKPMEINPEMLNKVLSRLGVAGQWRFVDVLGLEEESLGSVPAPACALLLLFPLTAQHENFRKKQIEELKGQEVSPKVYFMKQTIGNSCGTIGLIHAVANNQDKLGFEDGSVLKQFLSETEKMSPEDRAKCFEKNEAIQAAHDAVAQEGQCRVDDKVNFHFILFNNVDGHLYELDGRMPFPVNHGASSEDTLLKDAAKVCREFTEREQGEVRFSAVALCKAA
USP8 block: inhibitors of human USP8 deubiquitinase | AID 1645853 | hit rate 4.2% among 47,000 | P40818 | inhibition, % at 20 µM | purified USP8, Ub-rhodamine cleavage fluorescence, 30 min
USP17 inh: blocks human USP17 ubiquitin-rhodamine cleavage | purified USP17, Ub-rhodamine cleavage fluorescence, 3 h | inhibition, % at 50 µM | A8MUK1 | hit rate 6.5% among 47,000
USP10 inh: inhibitors of human USP10 deubiquitinase. purified USP10, Ub-rhodamine fluorescence, 60 min. AID 1645856. inhibition, % at 20 µM. Q14694. hit rate 1.1% among 47,000
Each line names hits and unclear results; the compound was inactive in the other large screens. Rule as the data show it: active = inhibition above about 30%; inactive = the rest.

Cc1nn(C)cc1C(C(=O)NC1CCCCC1)N(C(=O)CN1C(=O)c2ccccc2S1(=O)=O)c1ccc2c(c1)OCO2 (centres undefined)	USP17 inh 56, USP10 inh 40 (no result: USP30 inh)
Cc1cccc2c(=O)n(C3CCN(S(=O)(=O)c4ccccc4)CC3)cnc12	USP17 inh 44
O=C(C1CCC1)N1CCc2cc(S(=O)(=O)NCCCN3CCN(c4cccc(Cl)c4)CC3)ccc21	none
CSc1ccccc1C(=O)Nc1sc2c(c1C(N)=O)CCCCC2	USP17 inh 38
Cn1nnc2c1CCN(C(C(=O)N1CCCCC1)c1ccccc1)C2 (centres undefined)	none
O=C(c1ccco1)C1C2C(=O)N(c3ccc(Br)cc3)C(=O)C2C2c3ccccc3C=CN12 (centres undefined)	USP8 block 46
COc1cc(Cl)ccc1Nc1ncc(C(=O)Nc2ccc3c(c2)OCO3)c2ccccc12	USP8 block 39
COc1ccc(Cl)cc1NC(=O)C1[C@@H]2C(=O)N(Cc3ccc4c(c3)OCO4)C(=O)[C@@H]2[C@H]2c3ccccc3C=CN12 (some centres undefined)	USP8 block 72
Cc1sc2ncn(CC(=O)Nc3ccccc3)c(=O)c2c1C	USP17 inh 39
Clc1cccc(-n2cc(-c3ccccc3)c3c(NCc4ccccn4)ncnc32)c1	USP30 inh 75, USP17 inh 70
CN(C)c1cc(-n2cnc(C(=O)NCc3cccc(Cl)c3)c2)ncn1	USP17 inh 41.7
Cc1cc(C)c2sc(N(CCCn3ccnc3)C(=O)Cc3ccccc3)nc2c1	USP30 inh 92 (no result: USP17 inh)
CC(C)(C)c1ccc(C2CC(=O)C3=C(C2)Nc2ccccc2N(C(=O)CCC(=O)O)C3c2cccc([N+](=O)[O-])c2)cc1 (centres undefined)	USP10 inh 33
O=C(COC(=O)c1ccc2c(c1)OCO2)Nc1ccc(N2CCCCC2)cc1	USP17 inh 32.6
Fc1ccccc1CNc1cc(-n2cccn2)ncn1	none (no result: USP17 inh)
CCN1CCN(Cc2ccc(NC(=O)C3c4ccccc4C(=O)N(C4CCCC4)C3c3cccs3)cc2)CC1 (centres undefined)	none
Cc1ccc(CCNC(=O)c2cc(Nc3ccccc3C)nc3ccccc23)cc1	none
COc1ccccc1Nc1ncc(C(=O)NCc2ccc3c(c2)OCO3)c2ccccc12	USP8 block 63, USP17 inh 32
CCc1ccc(-n2nnc(C(=O)Nc3ccc(F)cc3)c2C)cc1	USP30 inh 32
O=C(c1noc2ccc(S(=O)(=O)NCc3ccccc3)cc12)N1CCCCC1	none
CN(C)S(=O)(=O)c1cccc(NC(=O)c2cc(-c3cccs3)on2)c1	none
COc1cccc(C(=O)Nc2ccc(SC(C)C(=O)Nc3ccc(C(N)=O)cc3)cc2)c1 (centres undefined)	USP10 inh 36
CC(C)(C)c1ccc(C(=O)OCC(=O)Nc2ccc3c(c2)OCO3)cc1	none
CCOC(=O)c1cnc(Nc2cc(OC)ccc2OC)c2ccccc12	none
CC1Cn2c(cnc2C(F)(F)F)C(=O)N1CC(=O)Nc1cccc(F)c1 (centres undefined)	none
N#Cc1c(C(F)(F)F)cc(-c2ccccc2)nc1N1CCOCC1	USP17 inh 30
CC1CCc2c(sc(NC(=O)c3cccc(S(C)(=O)=O)c3)c2C(N)=O)C1 (centres undefined)	USP8 block 75
CCc1cccc(NC(=O)c2cc(-c3cccc(OC)c3)n[nH]2)c1	none
Cc1nn(-c2ccc([N+](=O)[O-])cc2)c(C)c1-c1nc2ccccc2[nH]1	USP30 inh 63
O=C(CN1C(=O)C2CCCC2=Nc2ccccc21)Nc1cc(F)ccc1F (centres undefined)	USP17 inh 60
Cc1ccccc1NC(=O)Cn1cc(-c2noc(-c3ccccc3)n2)nc1C	none
O=C(N[C@H]1C[C@@H]2C[C@H]1CN2C(=O)Nc1ccccc1Cl)c1ccccc1	none
Cc1nc2c(C)cccn2c(=O)c1Cc1nnc(SCC(=O)Nc2ccccc2)n1C	USP30 inh 33, USP17 inh 36
Cc1ccc(NC(=O)CNC(=O)c2cc3ccccc3o2)cc1F	none
CC1CCc2sc(NC(=O)c3ccccc3Oc3ccccc3)c(C(N)=O)c2C1 (centres undefined)	USP17 inh 83 (no result: USP7 inh)
N#Cc1c(-c2ccccc2Cl)c2c([nH]c1=O)-c1ccccc1CC2	USP8 block 47.5
Cc1nc(-c2ccccn2)sc1C(=O)Nc1cccc(C(=O)NC2CC2)c1	none
CNC(=O)C1CN(C(=O)c2ccccc2C)CC12CCCC2 (centres undefined)	none
COC(=O)c1ccccc1NC(=O)COC(=O)CCc1ccccc1	USP8 block 35
Cc1nc(-c2ccccc2)sc1C(=O)/C=C/c1ccccc1[N+](=O)[O-]	USP30 inh 38
Cc1cccc(C(=O)OCC(=O)Nc2ccc(N3CCOCC3)cc2)c1O	USP17 inh 31.6 (no result: USP7 inh)
CN(C)c1cc(-n2cnc(C(=O)Nc3ccccc3)c2)ncn1	none
COc1ccc(S(=O)(=O)Nc2ccc3nn(C)cc3c2)cc1	USP8 block 77, USP17 inh 34
CO[C@H]1/C=C/OC2(C)Oc3c(C)c(O)c4c(c3C2=O)C2(C=C(NC(=O)/C(C)=C\C=C\[C@H](C)[C@H](O)[C@@H](C)[C@@H](O)[C@@H](C)[C@H](OC(C)=O)C1C)C4=O)OCC(=O)O2 (some centres undefined)	USP17 inh 60
O=C(CCCC1=NS(=O)(=O)c2ccccc2N1)Nc1ccc(Cl)c(Cl)c1	USP17 inh 34
Cn1c(=O)c2c(nc(CN3CCc4ccccc4C3)n2CC(=O)c2ccccc2)n(C)c1=O	USP8 block 36
O=C(Oc1coc(CSc2ncccn2)cc1=O)c1c(F)cccc1F	USP8 block 45.5
COc1ccc(C2CC(=O)Nc3c2sc(C(=O)O)c3-c2ccc(C)cc2)cc1 (centres undefined)	none
COc1ccccc1C(=O)Nc1cc(-c2cccnc2)no1	none
O=C(Oc1ccc2cc(Br)ccc2c1)c1ccncc1	USP30 inh 35
O=C(COc1ccc(-n2cnnn2)cc1)Nc1cc(Cl)ccc1Oc1ccccc1	none
COc1ccc(NC(=O)CCCCn2c(=O)[nH]c3ccccc3c2=O)cc1OC	none
Cc1cccc(NC(=O)CCCc2nnc3c(=O)n(-c4cccc(F)c4)ccn23)c1	USP8 block 61
Cc1c(CNCc2ccc(F)cc2)c(C(=O)O)c(C)n1-c1ccccc1	USP8 block 43
O=C(CCc1nnc2ccc(N3CCCCC3)nn12)N1CCc2ccccc2C1	none
COc1ccc2nc(N(CCCn3ccnc3)C(=O)c3ccc(Cl)s3)sc2c1	USP30 inh 50, USP17 inh 42
O=C(c1ccc(F)cc1)[C@@H]1[C@H](C(=O)OC(c2ccccc2)c2ccccc2)N2c3ccccc3C=CC2[C@@]12C(=O)Nc1ccccc12 (some centres undefined)	none

Compound activity (PubChem)
